# Data taken from ChEMBL document CHEMBL1961873, “Compounds: GSK PKIS; Assays: Nanosyn kinase panel” (2012).
# Legend:
# [1] = molecular target: Sphingosine kinase 1 (Homo sapiens) (UniProt Q9NYA1); conditions: at 1 µM;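 note: mean SPHK1 inhibition value reported from the GSK PKIS kinase panel screen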
# [2] = molecular target: T1, Sphingosine kinase 2 (Homo sapiens) (UniProt Q9NRA0); conditions: at 0.1 µM
# T1 sequence (whole entry): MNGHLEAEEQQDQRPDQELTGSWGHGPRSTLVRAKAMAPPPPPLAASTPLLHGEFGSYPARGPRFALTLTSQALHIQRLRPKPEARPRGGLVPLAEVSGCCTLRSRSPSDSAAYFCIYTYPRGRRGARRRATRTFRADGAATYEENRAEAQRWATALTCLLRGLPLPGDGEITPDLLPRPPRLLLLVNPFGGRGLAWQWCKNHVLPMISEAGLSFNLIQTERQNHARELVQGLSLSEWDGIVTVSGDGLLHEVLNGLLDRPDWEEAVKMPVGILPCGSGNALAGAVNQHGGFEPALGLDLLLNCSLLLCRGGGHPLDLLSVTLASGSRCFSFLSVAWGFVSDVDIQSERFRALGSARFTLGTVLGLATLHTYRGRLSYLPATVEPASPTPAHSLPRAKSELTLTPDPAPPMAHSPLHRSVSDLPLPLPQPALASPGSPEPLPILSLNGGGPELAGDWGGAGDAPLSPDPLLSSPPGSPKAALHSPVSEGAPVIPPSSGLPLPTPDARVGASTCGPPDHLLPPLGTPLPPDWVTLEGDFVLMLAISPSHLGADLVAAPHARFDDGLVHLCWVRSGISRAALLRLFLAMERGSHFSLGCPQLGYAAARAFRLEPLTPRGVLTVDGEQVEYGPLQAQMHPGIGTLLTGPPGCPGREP
# [3] = molecular target: T1, Sphingosine kinase 2 (Homo sapiens); conditions: at 1 µM
# [4] = molecular target: Casein kinase II subunit alpha (Homo sapiens) (UniProt P68400); conditions: at 0.1 µM
# [5] = molecular target: Casein kinase II subunit alpha (Homo sapiens) (UniProt P68400); conditions: at 1 µM
# [6] = molecular target: T2, Inhibitor of nuclear factor kappa-B kinase subunit alpha (Homo sapiens) (UniProt O15111); conditions: at 0.1 µM
# T2 sequence (whole entry): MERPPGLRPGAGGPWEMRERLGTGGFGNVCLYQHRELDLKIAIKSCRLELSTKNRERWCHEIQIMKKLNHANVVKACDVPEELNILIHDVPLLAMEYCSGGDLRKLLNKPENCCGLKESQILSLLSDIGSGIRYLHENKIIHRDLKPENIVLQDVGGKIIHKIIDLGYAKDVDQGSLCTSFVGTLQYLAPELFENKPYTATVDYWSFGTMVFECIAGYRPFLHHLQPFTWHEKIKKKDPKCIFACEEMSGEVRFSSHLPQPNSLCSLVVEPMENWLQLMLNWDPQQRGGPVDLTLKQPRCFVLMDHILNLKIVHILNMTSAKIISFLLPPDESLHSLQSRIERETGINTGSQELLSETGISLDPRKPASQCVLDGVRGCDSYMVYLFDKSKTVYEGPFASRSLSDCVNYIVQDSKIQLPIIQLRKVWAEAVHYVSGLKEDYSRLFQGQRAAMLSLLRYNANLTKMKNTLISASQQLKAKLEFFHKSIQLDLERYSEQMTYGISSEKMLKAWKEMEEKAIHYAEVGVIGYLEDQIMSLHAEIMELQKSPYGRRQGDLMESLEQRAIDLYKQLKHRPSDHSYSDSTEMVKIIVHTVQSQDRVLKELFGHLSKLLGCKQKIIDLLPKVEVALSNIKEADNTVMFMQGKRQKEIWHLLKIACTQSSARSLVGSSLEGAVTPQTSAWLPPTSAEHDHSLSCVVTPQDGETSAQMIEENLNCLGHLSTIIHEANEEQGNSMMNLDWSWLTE
# [7] = molecular target: T2, Inhibitor of nuclear factor kappa-B kinase subunit alpha (Homo sapiens); conditions: at 1 µM
# [8] = molecular target: T3, Inhibitor of nuclear factor kappa-B kinase subunit beta (Homo sapiens) (UniProt O14920); conditions: at 0.1 µM
# T3 sequence (whole entry): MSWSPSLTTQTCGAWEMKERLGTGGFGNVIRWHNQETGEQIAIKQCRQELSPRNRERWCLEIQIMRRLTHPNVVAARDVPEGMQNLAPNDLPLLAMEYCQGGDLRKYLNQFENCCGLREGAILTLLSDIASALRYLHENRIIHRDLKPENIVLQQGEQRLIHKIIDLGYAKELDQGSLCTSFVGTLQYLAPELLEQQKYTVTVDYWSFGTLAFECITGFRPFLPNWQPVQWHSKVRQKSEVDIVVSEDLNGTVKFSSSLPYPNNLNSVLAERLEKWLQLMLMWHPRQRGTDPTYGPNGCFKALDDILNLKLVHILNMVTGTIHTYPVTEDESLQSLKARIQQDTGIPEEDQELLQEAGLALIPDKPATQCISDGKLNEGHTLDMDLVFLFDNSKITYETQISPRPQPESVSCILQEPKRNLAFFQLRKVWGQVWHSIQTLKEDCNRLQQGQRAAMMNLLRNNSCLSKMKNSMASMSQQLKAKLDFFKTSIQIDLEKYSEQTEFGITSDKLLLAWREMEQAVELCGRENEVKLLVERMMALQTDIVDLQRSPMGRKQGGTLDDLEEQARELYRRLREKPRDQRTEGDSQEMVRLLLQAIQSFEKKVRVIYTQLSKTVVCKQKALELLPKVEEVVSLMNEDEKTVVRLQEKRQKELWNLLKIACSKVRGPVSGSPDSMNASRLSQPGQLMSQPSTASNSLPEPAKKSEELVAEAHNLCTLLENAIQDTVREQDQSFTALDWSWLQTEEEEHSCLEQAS
# [9] = molecular target: T3, Inhibitor of nuclear factor kappa-B kinase subunit beta (Homo sapiens); conditions: at 1 µM
# [10] = molecular target: T4, Inhibitor of nuclear factor kappa-B kinase subunit epsilon (Homo sapiens) (UniProt Q14164); conditions: at 0.1 µM
# T4 sequence (whole entry): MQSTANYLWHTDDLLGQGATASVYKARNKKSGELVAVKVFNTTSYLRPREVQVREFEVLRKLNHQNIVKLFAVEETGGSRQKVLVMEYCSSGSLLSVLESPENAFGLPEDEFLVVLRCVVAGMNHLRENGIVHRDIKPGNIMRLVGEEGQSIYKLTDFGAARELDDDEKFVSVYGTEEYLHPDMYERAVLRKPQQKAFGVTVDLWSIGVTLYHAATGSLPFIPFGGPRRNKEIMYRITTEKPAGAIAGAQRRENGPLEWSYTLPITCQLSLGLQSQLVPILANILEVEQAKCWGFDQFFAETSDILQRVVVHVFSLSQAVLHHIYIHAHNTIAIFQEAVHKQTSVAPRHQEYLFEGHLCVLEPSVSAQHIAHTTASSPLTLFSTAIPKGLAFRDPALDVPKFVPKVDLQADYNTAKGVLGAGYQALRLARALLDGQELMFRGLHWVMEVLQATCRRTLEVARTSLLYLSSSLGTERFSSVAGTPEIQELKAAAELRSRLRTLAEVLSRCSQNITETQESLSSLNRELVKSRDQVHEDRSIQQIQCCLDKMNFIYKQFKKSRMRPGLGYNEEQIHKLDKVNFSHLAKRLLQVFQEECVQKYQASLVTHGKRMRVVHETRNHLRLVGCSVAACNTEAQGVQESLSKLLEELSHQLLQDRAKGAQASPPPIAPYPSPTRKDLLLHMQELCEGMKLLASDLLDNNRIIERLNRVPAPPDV
# [11] = molecular target: T4, Inhibitor of nuclear factor kappa-B kinase subunit epsilon (Homo sapiens); conditions: at 1 µM
# [12] = molecular target: T5, Serine/threonine-protein kinase Nek1 (Homo sapiens) (UniProt Q96PY6); conditions: at 0.1 µM
# T5 sequence (whole entry): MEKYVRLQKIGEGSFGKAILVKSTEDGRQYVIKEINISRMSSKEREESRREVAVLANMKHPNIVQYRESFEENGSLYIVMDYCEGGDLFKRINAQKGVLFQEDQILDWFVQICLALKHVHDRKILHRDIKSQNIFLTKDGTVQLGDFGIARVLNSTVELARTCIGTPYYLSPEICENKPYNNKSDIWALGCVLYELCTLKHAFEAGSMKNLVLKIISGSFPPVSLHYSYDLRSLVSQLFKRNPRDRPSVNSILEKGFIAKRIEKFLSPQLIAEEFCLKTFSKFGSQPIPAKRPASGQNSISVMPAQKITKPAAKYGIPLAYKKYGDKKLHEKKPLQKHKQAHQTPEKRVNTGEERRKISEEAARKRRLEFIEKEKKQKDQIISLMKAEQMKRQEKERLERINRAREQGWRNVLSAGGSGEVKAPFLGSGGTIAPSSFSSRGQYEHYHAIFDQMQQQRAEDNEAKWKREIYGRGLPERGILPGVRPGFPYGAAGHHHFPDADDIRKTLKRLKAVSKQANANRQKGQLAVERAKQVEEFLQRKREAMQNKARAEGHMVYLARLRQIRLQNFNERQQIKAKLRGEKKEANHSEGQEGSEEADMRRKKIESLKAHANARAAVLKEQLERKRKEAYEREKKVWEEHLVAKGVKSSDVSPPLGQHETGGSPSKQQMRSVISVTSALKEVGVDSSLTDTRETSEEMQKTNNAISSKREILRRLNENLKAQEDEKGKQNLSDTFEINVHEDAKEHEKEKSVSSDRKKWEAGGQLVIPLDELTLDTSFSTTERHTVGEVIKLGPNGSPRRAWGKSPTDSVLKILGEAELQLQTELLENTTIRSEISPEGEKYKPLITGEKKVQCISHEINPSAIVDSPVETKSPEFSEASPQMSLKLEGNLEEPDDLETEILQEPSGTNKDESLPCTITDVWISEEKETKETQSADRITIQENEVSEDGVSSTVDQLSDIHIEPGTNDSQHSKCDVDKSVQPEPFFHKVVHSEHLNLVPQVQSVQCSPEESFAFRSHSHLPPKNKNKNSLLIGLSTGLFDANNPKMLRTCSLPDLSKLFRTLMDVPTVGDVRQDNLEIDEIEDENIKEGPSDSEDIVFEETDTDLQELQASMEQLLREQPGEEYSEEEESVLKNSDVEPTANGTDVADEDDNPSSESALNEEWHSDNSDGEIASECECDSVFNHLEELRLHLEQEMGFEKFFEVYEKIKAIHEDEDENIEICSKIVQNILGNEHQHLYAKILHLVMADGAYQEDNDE
# [13] = molecular target: T5, Serine/threonine-protein kinase Nek1 (Homo sapiens); conditions: at 1 µM
# [14] = molecular target: T6, Serine/threonine-protein kinase Nek2 (Homo sapiens) (UniProt P51955); conditions: at 0.1 µM
# T6 sequence (whole entry): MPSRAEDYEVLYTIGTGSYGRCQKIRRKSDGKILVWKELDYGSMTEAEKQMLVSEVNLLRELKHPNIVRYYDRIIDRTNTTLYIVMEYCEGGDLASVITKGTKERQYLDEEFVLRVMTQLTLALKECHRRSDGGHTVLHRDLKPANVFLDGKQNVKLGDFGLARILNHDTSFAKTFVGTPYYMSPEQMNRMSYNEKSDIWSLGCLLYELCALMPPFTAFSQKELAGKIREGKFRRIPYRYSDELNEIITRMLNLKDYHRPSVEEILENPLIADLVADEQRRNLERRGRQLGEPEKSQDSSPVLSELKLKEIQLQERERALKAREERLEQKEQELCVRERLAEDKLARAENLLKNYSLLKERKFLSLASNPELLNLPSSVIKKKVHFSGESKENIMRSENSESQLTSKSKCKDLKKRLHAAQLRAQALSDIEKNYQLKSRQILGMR
# [15] = molecular target: T6, Serine/threonine-protein kinase Nek2 (Homo sapiens); conditions: at 1 µM
# [16] = molecular target: Serine/threonine-protein kinase Nek6 (Homo sapiens) (UniProt Q9HC98); conditions: at 0.1 µM
# [17] = molecular target: Serine/threonine-protein kinase Nek6 (Homo sapiens) (UniProt Q9HC98); conditions: at 1 µM
# [18] = molecular target: Serine/threonine-protein kinase Nek7 (Homo sapiens) (UniProt Q8TDX7); conditions: at 0.1 µM
# [19] = molecular target: Serine/threonine-protein kinase Nek7 (Homo sapiens) (UniProt Q8TDX7); conditions: at 1 µM
# [20] = molecular target: T7, Serine/threonine-protein kinase Nek9 (Homo sapiens) (UniProt Q8TD19); conditions: at 0.1 µM;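 note: reported value is the mean percent inhibition of NEK9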
# T7 sequence (whole entry): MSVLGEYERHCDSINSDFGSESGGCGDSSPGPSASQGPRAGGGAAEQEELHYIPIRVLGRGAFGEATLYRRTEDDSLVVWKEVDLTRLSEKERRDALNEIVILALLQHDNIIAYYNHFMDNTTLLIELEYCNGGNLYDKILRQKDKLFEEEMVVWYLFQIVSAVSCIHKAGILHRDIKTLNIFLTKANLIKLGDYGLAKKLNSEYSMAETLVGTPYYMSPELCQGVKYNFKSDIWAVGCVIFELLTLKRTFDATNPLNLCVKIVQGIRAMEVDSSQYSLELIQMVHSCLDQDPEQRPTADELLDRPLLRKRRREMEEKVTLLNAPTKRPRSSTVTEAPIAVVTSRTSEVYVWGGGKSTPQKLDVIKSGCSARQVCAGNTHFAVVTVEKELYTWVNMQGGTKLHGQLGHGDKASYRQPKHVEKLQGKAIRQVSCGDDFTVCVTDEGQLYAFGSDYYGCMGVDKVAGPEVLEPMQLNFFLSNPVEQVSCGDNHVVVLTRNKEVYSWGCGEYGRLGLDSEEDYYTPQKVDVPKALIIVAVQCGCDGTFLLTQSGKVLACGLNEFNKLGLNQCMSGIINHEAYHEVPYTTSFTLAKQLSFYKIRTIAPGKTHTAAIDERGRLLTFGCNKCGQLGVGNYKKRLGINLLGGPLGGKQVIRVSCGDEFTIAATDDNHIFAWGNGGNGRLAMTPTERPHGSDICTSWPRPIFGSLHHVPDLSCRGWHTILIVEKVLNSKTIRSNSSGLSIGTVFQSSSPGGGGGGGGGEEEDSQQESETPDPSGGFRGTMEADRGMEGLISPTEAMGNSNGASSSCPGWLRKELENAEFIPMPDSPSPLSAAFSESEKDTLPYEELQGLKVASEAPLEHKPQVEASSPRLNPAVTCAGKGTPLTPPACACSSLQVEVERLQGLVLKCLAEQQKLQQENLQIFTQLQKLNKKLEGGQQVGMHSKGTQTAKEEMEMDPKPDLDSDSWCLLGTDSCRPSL
# Chain of Serine/threonine-protein kinase Nek7 (Homo sapiens) (Q8TDX7 whole entry, looked up): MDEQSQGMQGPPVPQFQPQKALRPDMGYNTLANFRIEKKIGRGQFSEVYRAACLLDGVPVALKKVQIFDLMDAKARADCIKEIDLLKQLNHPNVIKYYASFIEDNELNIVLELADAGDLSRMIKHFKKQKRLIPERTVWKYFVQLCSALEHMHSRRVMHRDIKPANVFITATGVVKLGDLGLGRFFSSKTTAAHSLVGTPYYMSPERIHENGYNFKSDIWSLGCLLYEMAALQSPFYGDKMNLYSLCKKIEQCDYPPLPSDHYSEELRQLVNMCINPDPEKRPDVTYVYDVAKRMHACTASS
# Chain of Serine/threonine-protein kinase Nek6 (Homo sapiens) (Q9HC98 whole entry): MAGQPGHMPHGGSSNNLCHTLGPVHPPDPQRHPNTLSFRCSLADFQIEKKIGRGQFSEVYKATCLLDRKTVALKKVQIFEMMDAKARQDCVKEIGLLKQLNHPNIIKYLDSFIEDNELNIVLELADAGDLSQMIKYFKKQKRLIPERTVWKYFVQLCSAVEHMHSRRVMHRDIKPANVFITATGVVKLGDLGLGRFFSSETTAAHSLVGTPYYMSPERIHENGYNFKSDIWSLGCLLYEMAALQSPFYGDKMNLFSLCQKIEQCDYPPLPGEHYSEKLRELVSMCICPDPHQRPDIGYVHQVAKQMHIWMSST
# Chain of Casein kinase II subunit alpha (Homo sapiens) (P68400 whole entry, looked up): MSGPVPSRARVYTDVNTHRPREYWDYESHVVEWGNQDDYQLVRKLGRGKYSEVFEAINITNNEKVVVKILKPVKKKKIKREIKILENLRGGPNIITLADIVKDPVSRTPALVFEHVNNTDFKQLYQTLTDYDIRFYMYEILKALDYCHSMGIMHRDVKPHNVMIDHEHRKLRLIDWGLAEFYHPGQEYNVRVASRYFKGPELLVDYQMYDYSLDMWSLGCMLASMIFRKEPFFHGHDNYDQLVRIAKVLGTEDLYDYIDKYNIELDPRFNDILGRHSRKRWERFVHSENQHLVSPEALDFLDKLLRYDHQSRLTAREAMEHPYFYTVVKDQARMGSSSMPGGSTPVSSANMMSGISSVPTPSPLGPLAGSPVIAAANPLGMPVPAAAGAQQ
# Chain of Sphingosine kinase 1 (Homo sapiens) (Q9NYA1 whole entry): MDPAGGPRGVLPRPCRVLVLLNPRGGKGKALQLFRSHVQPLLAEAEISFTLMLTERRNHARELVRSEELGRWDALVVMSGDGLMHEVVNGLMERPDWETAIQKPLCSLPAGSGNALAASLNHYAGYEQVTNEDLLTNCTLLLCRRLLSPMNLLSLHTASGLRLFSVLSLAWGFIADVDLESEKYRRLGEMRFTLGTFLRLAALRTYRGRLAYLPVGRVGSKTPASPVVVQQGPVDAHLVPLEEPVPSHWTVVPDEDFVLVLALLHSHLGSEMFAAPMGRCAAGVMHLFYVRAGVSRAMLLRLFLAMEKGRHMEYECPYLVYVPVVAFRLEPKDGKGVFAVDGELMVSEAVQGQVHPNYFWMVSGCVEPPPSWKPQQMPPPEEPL
SMILES,inhibition [1] [%],inhibition [2] [%],inhibition [3] [%],inhibition [4] [%],inhibition [5] [%],inhibition [6] [%],inhibition [7] [%],inhibition [8] [%],inhibition [9] [%],inhibition [10] [%],inhibition [11] [%],inhibition [12] [%],inhibition [13] [%],inhibition [14] [%],inhibition [15] [%],inhibition [16] [%],inhibition [17] [%],inhibition [18] [%],inhibition [19] [%],inhibition [20] [%]
COc1cc(C)c(NC(=O)CN(C)C)cc1Nc1nc(Nc2cccc(F)c2C(N)=O)c2cc[nH]c2n1,-1.23,-0.13,-0.4,7.08,35.5,0.92,-6.41,0.16,-5.7,1.27,5.68,1.77,-0.24,3.86,3.95,-0.84,-0.26,4.83,9.65,7.92
COc1ccc2cc(-c3c(-c4ccncc4)nc(-c4ccc([S+](C)[O-])cc4)n3C)ccc2c1 (stereo not given),-3.23,-1.61,-1.21,0.27,-4.21,3.64,0.12,3.95,3.93,4.41,4.64,1.1,1.54,3.66,3.14,0.57,-1.38,2.77,2.17,7.56
